Experimental data from PubChem BioAssay (Tox21).
Several values for one entry are separate records, joined by “and”; a condition that tells them apart may be missing. Equal values may be shown once. Inconclusive results are not listed. A structure can be active in one record and inactive in another. Activity calls are given as the source filed them. Unless noted, the call rests on the fitted dose curve; in most records, active means well fitted curve in the direction sought with a large enough effect in the repeat runs; inconclusive means weak or mixed curves; inactive means no such curve, though single readings can be large; an effect the other way counts as inactive or inconclusive.

Columns and labels:
[1] = qHTS assay to identify small molecule agonists of the hypoxia (HIF-1) signaling pathway - cell viability counter screen (AID 1224844; calls by dose curve; further: nearly all actives have a fitted effect of over 50% in size)
How it was run: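 Viability counter screen: HRE-bla ME-180 cells plated 5 hrs before compound addition, treated 17 hrs at 37C and 5% CO2, then CellTiter-Glo added after the FRET reporter read; luminescence after 30 min.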

[2] = qHTS assay to identify small molecule agonists of H2AX (AID 1224845; active means well fitted activation curve with a large enough effect in the signal ratio in the repeat runs, not every such curve was filed as active; the % refers to the signal ratio)
How it was run: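 Wild-type CHO-K1 cells plated overnight, then exposed 3 hr at 37C to compounds at 15 concentrations (0.76% DMSO). Lysed, then HTRF anti-pH2AX(S139)-cryptate/anti-H2AX-d2 detection after 24 hr at room temperature; emissions 665 and 620 nm.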

[3] = qHTS assay to identify small molecule agonists of the hypoxia (HIF-1) signaling pathway (AID 1224846; active means well fitted activation curve with a large enough effect in the signal ratio in the repeat runs, not every such curve was filed as active; the % refers to the signal ratio)
How it was run: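 Agonist mode reporter screen. ME-180 cells stably expressing bla under HRE control received test compounds in DMSO for 17 hrs (37C, 5% CO2), and beta-lactamase activity was then detected with the CCF4-AM FRET substrate.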

[4] = qHTS assay to identify small molecule agonists of H2AX - cell viability counter screen (AID 1224847; calls by dose curve; further: top concentration of the series differs between compounds; nearly all actives have a fitted effect of over 30% in size)
How it was run: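 For this counter screen, overnight-attached CHO-K1 cells received test compounds (15 concentrations, 0.76% DMSO final); 3 hr later at 37C, CellTiter-Glo reagent was added and luminescence recorded after 30 min at room temperature.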

[5] = qHTS RealTime-Glo MT Cell Viability Assay in HepG2 cells - 24 hour (AID 1224867); further: nearly all actives have a fitted effect of over 50% in size
How it was run: (§1)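 Viability was tracked continuously by NanoLuc luminescence from prosubstrate reduced by living HepG2 cells, at successive time points over 40 h of compound exposure. Cells with reagent were preincubated 5 h at 37 °C before compound addition.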

[6] = qHTS RealTime-Glo MT Cell Viability Assay in HEK293 cells - 32 hour (AID 1224868); further: top concentration of the series differs between compounds; nearly all actives have a fitted effect of over 50% in size
How it was run: (§2)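 Viability tracked continuously by luminescence as live cells reduce a prosubstrate for NanoLuc; HEK293 cells preincubated 5 h, compound-treated at 37 C, and read at 0, 8, 16, 24, 32 and 40 h.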

[7] = A CellTox Green Cytotoxicity Assay to monitor cytotoxicity in HEK293 cells - 0 hour (AID 1224869); further: nearly all actives have a fitted effect of over 50% in size
How it was run: (§3)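 Dead-cell fluorescence measured kinetically: asymmetric cyanine dye, HEK293, 600 cells/well, 5 h settle, 23 nL cpd/DMSO, 37 C, reads 0–40 h every 8 h.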

[8] = qHTS RealTime-Glo MT Cell Viability Assay in HepG2 cells - 40 hour (AID 1224870); further: nearly all actives have a fitted effect of over 50% in size
How it was run: (§4)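 HepG2 cells mixed with RealTime-Glo MT reagents (NanoLuc plus cell-permeant prosubstrate) were seeded at 600 cells/well, incubated 5 h at 37 C/5% CO2, then pinned with compounds in DMSO; nonlytic luminescence tracked viability during 40 h treatment.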

[9] = A CellTox Green Cytotoxicity Assay to monitor cytotoxicity in HEK293 cells - 40 hour (AID 1224871); further: nearly all actives have a fitted effect of over 45% in size
How it was run: as §3

[10] = qHTS RealTime-Glo MT Cell Viability Assay in HEK293 cells - 16 hour (AID 1224872)
How it was run: as §2

[11] = qHTS RealTime-Glo MT Cell Viability Assay in HepG2 cells - 8 hour (AID 1224873); further: nearly all actives have a fitted effect of over 55% in size
How it was run: as §4

[12] = qHTS RealTime-Glo MT Cell Viability Assay in HEK293 cells - 40 hour (AID 1224874); conditions: RealTime-Glo luminescence; max response: stronger effect = lower value; further: nearly all actives have a fitted effect of over 50% in size; further: potency means the concentration at half of the fitted maximal effect
How it was run: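 600 HEK293 cells per well, dispensed already mixed with RealTime-Glo MT reagents. Compound dosing came 5 h later. The same wells were read for luminescence at 0, 8, 16, 24, 32 and 40 h of exposure at 37 C.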

[13] = A CellTox Green Cytotoxicity Assay to monitor cytotoxicity in HEK293 cells - 24 hour (AID 1224875); further: series mostly up to about 77 µM; nearly all actives have a fitted effect of over 45% in size
How it was run: as §3

[14] = A CellTox Green Cytotoxicity Assay to monitor cytotoxicity in HepG2 cells - 16 hour (AID 1224876); further: nearly all actives have a fitted effect of over 45% in size
How it was run: (§5)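 First, HepG2 cells (600/well) mixed with reagent were plated; second, after 5 h at 37 C they received compounds via pintool; third, fluorescence was measured at 0 h through 40 h at 8 h intervals.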

[15] = qHTS RealTime-Glo MT Cell Viability Assay in HepG2 cells - 32 hour (AID 1224877); further: nearly all actives have a fitted effect of over 55% in size
How it was run: as §1

[16] = A CellTox Green Cytotoxicity Assay to monitor cytotoxicity in HepG2 cells - 24 hour (AID 1224878); further: nearly all actives have a fitted effect of over 45% in size
How it was run: as §5

[17] = A CellTox Green Cytotoxicity Assay to monitor cytotoxicity in HepG2 cells - 40 hour (AID 1224879); further: nearly all actives have a fitted effect of over 40% in size
How it was run: as §5

[18] = qHTS assay to identify small molecule antagonists of the estrogen related receptor (ERR) signaling pathway from Tox21 library (AID 1224848); further: nearly all actives have a fitted effect of over 50% in size
How it was run: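 First, 2,000 ERR cells per well were plated and held 6 h at 37 C/5% CO2. Next, compounds in DMSO were pinned in and left 18 h at 37 C. Finally, ONE-Glo was added and luminescence read after 30 min at room temperature.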

[19] = biological target: Thyrotropin receptor (Homo sapiens) (UniProt P16473); experiment: qHTS assay to identify small molecule agonists of the thyroid stimulating hormone receptor (TSHR) signaling pathway (AID 1224843; calls by dose curve; further: nearly all actives have a fitted effect of over 45% in size)
Sequence of Thyrotropin receptor (Homo sapiens) (P16473 whole entry, looked up): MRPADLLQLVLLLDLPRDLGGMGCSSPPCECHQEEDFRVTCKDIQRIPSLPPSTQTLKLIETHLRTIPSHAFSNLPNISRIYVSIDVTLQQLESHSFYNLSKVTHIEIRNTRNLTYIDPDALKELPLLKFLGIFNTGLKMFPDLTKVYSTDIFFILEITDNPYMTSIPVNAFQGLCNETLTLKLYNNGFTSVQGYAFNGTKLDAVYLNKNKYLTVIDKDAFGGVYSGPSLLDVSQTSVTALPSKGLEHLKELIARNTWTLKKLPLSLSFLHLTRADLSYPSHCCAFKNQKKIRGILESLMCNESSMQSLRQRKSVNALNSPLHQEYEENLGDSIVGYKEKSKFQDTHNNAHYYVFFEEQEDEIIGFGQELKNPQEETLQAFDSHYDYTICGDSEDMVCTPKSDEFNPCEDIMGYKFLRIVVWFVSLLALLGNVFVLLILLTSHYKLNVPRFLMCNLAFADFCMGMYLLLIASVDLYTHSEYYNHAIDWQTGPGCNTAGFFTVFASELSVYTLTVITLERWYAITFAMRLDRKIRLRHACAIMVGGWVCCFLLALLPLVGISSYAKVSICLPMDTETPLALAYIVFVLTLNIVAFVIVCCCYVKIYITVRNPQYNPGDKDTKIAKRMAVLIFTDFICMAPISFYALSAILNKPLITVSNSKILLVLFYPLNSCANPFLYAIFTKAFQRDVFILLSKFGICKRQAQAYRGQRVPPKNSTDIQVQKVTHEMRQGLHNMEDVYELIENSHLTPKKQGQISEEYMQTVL
How it was run: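 Compounds are titrated over 15 concentrations, in triplicate, onto TSHR-HEK293 cells seeded at 800/well. Plates sit 30 min at room temperature before cAMP-d2 and anti-cAMP cryptate are added; signal is read after a further hour.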
On the % scale 0 is the no-effect control and ±100 the full control effect.

CC(C)CCCCCCOC(=O)c1ccccc1C(=O)OCCCCCCC(C)C
inactive: Potency [1] | Potency [2] | outcome [3] | Potency [4] | outcome [5] | Potency [6] | Potency [7] | outcome [8] | Potency [9] | outcome [10] | outcome [11] | max response [12] 12.6% and 8.04% and 6.43% | Potency [13] | Potency [14] | outcome [15] | Potency [16] | Potency [17]

O=C(O)Cc1ccccc1
inactive: Potency [1] | Potency [2] | outcome [3] | Potency [4] | Potency [18] | outcome [5] | Potency [6] | Potency [7] | outcome [8] | Potency [9] | outcome [10] | max response [12] 21.7% and 3.56% | Potency [13] | outcome [15] | Potency [16] | Potency [17]

CNC(=O)O/N=C(\SC)C(=O)N(C)C
inactive: Potency [1] | Potency [2] | outcome [3] | Potency [4] | Potency [18] | outcome [5] | Potency [7] | outcome [8] | Potency [9] | outcome [10] | max response [12] -3.21% and 9.55% | Potency [13] | outcome [15] | Potency [16] | Potency [17]

O=C(O)C1C(C(=O)O)C2(Cl)C(Cl)=C(Cl)C1(Cl)C2(Cl)Cl (stereo unspecified)
inactive: Potency [19] | Potency [1] | Potency [4] | outcome [5] | Potency [7] | outcome [8] | Potency [9] | outcome [10] | max response [12] 9.62% and 1.68% | Potency [13] | outcome [15] | Potency [16] | Potency [17]

CC[N+](=O)[O-]
inactive: Potency [1] | outcome [3] | Potency [4] | outcome [5] | Potency [6] | Potency [7] | outcome [8] | Potency [9] | outcome [10] | outcome [11] | max response [12] 7.02% and 16.9% | Potency [13] | outcome [15] | Potency [16] | Potency [17]

N#Cc1cccc(C#N)c1
inactive: Potency [1] | outcome [3] | Potency [4] | outcome [5] | Potency [7] | outcome [8] | Potency [9] | outcome [10] | max response [12] 2.43% and 3.42% | Potency [13] | Potency [14] | outcome [15] | Potency [16] | Potency [17]

OC[C@@H](O)[C@H]1O[C@@H]2O[C@H](C(Cl)(Cl)Cl)O[C@@H]2[C@H]1O
inactive: Potency [1] | outcome [3] | Potency [4] | Potency [18] | outcome [5] | Potency [6] | Potency [7] | outcome [8] | Potency [9] | outcome [10] | max response [12] -9.36% and 2.42% | Potency [13] | Potency [14] | outcome [15] | Potency [16] | Potency [17]

CCSC(=O)N1CCCCCC1
inactive: Potency [1] | outcome [3] | Potency [4] | Potency [18] | outcome [5] | Potency [6] | Potency [7] | outcome [8] | Potency [9] | outcome [10] | max response [12] 3.34% | Potency [13] | Potency [14] | outcome [15] | Potency [16] | Potency [17]
active: Potency [12] 12 µM

C[C@H]1C(=O)O[C@@H]2CCN3CC=C(COC(=O)[C@](C)(O)[C@]1(C)O)[C@H]23
inactive: Potency [1] | Potency [4] | outcome [5] | Potency [6] | Potency [7] | outcome [8] | Potency [9] | outcome [10] | max response [12] -22.4% and -7.52% and -7.78% | Potency [13] | outcome [15] | Potency [16] | Potency [17]
